Bioassay records as filed in PubChem.
Only some compounds are listed: those with a hit (about 27% of all), similar ones and a draw of the others.
Cav3 T inh – Cav3.2 calcium influx blockers – cell-based, Fluo-4 calcium fluorescence, FDSS, MLSMR library, primary screen. B-score at 10 µM. Voltage-dependent T-type calcium channel subunit alpha-1H (Homo sapiens), O95180. Cav3.2-expressing cells; active compounds read low. 100,000 compounds, 4% hits;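 active = single-dose well whose peak fluorescence ratio is a statistical outlier from its plate by either plate-standardised score or position-corrected B-score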
CYP2C9 inhib – blockers of cytochrome P450 2C9 activity – biochemical, luminescence, ADME assay, primary screen; P11712; CYP2C9 Supersomes, luciferin-H conversion; inhibition, % at 5 µM; 96,000 compounds, 20% hits; AID 777, 2007;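 active = blocking of liver enzyme CYP2C9 beyond about 50% at 5 µM, limit read from the data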
Target sequence (P11712 whole entry, looked up): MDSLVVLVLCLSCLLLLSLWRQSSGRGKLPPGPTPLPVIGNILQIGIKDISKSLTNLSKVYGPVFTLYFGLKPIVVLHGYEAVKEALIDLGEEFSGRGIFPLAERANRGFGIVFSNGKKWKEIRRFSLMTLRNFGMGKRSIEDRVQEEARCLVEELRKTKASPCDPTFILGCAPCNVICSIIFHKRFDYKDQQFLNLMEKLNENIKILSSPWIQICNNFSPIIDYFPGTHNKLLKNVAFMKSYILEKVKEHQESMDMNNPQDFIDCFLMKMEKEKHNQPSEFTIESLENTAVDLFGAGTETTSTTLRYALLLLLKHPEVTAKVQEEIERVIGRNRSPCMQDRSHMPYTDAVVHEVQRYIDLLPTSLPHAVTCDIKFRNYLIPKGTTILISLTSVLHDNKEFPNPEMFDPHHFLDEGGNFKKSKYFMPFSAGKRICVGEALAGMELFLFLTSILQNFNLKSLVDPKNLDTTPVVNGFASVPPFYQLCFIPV
CYP2C19 inh – blockers of cytochrome P450 2C19 activity – biochemical, luminescence, ADME assay, primary screen; P33261; CYP2C19 Supersomes, luciferin-H EGE luminescence, 30 min; inhibition, % at 5 µM; 96,000 compounds, 21% hits; AID 778, 2007;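 active = CYP2C19 inhibition above a set limit at 5 µM in the primary screen, cut at about 50% in these data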
CYP2C9 activ – human CYP2C9 activators, primary screen, biochemical, luminescence | Cytochrome P450 2C9 (Homo sapiens), P11712 | 96,000 compounds, 1.4% hits | recombinant CYP2C9, luciferin-H conversion; active compounds read high; factor 1 = untreated enzyme, 0 = blocked | activation factor at 5 µM;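 active = activation factor of 2 or more for CYP2C9 at a 5 µM dose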
CYP2C19 act – human CYP2C19 activators, primary screen, biochemical, luminescence | Cytochrome P450 2C19 (Homo sapiens), P33261 | recombinant CYP2C19, luciferin-H EGE luminescence; active compounds read high; 0 = fully inhibited enzyme, 1 = untreated enzyme | activation factor at 5 µM | 96,000 tested, under 10 active | AID 1025, 2008;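 active = activation factor of at least 2 at 5 µM in the primary screen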
A number is an active result.

Cc1ccc(S(=O)(=O)Nc2nc(C)c(NC(=O)Nc3ccc(Cl)cc3Cl)s2)cc1 was read as Cav3 T inh inactive, CYP2C9 inhib 61, CYP2C19 inh inactive, CYP2C9 activ inactive and CYP2C19 act inactive.
COc1cccc(-c2cc(C(=O)Nc3cc(OC)c(OC)c(OC)c3)no2)c1 was read as Cav3 T inh inactive, CYP2C9 inhib inactive, CYP2C19 inh 81, CYP2C9 activ inactive and CYP2C19 act inactive.
`COc1ccc(S(=O)(=O)N(C)CC(=O)Nc2ccc3c(c2)OCO3)cc1OC` gave Cav3 T inh inactive, CYP2C9 inhib inactive, CYP2C19 inh inactive, CYP2C9 activ inactive and CYP2C19 act inactive.
For O=C(NC1CCCCCC1)C1CCCN(S(=O)(=O)c2cccs2)C1 (stereo not drawn) the results were Cav3 T inh inactive, CYP2C9 inhib 76.7, CYP2C19 inh inactive, CYP2C9 activ inactive and CYP2C19 act inactive.
`COCCN1C(=O)c2ccc(C(=O)O)cc2C1=O` gave Cav3 T inh inactive, CYP2C9 inhib 54.7, CYP2C19 inh inactive, CYP2C9 activ inactive and CYP2C19 act inactive.
Screening CSc1nc(Oc2ccccc2)c2sccc2n1 returned Cav3 T inh inactive, CYP2C9 inhib 60, CYP2C19 inh inactive, CYP2C9 activ inactive and CYP2C19 act inactive.
Screening CCOC(=O)Cn1c(=O)c2c(nc(N3CCCCC3)n2C)n(C)c1=O returned Cav3 T inh inactive, CYP2C9 inhib 55, CYP2C19 inh inactive, CYP2C9 activ inactive and CYP2C19 act inactive.
Screening COC(=O)Nc1ccc(S(=O)(=O)N2CCN(c3ccc(F)cc3)CC2)cc1 returned Cav3 T inh inactive, CYP2C9 inhib inactive, CYP2C19 inh inactive, CYP2C9 activ inactive and CYP2C19 act inactive.
Screening COc1ccc(N2C(=O)CN=C2Nc2nc(C)cc(C)n2)cc1OC returned Cav3 T inh inactive, CYP2C9 inhib inactive, CYP2C19 inh inactive, CYP2C9 activ inactive and CYP2C19 act inactive.
Screening CCOC(=O)c1c(C)n(OCc2ccccc2)c2ccc3nonc3c12 returned Cav3 T inh inactive, CYP2C9 inhib 60, CYP2C19 inh inactive, CYP2C9 activ inactive and CYP2C19 act inactive.
Screening COc1ccc(C(=O)N2CCSC2=S)cc1OC returned Cav3 T inh inactive, CYP2C9 inhib inactive, CYP2C19 inh inactive, CYP2C9 activ 2.1 and CYP2C19 act inactive.
Screening CCC(C)(C)NC(=O)Cc1ccccc1OC returned Cav3 T inh inactive, CYP2C9 inhib inactive, CYP2C19 inh inactive, CYP2C9 activ inactive and CYP2C19 act inactive.
`O=C(c1cc2ccccc2oc1=O)N1CCN(c2ncccn2)CC1` gave Cav3 T inh inactive, CYP2C9 inhib inactive, CYP2C19 inh 86.9, CYP2C9 activ inactive and CYP2C19 act inactive.
Screening Cc1ccc(S(=O)(=O)N2CCN(S(=O)(=O)c3ccccc3)C2c2ccc(N(C)C)cc2)cc1 (stereo not drawn) returned Cav3 T inh inactive, CYP2C9 inhib 88, CYP2C19 inh 94, CYP2C9 activ inactive and CYP2C19 act inactive.
For Cc1ccc(N(C(=O)C2CCC(=O)N2)C2(C(=O)NC3CCCC3)CCCCC2)cc1 (stereo not drawn) the results were Cav3 T inh inactive, CYP2C9 inhib inactive, CYP2C19 inh inactive, CYP2C9 activ inactive and CYP2C19 act inactive.
For COC(=O)c1c[nH]n2c(=O)cc(CCl)nc12 the results were Cav3 T inh inactive, CYP2C9 inhib inactive, CYP2C19 inh inactive, CYP2C9 activ inactive and CYP2C19 act inactive.
For O=C(O)C1C2C=CC(C3CC23)C1C(=O)N1CCc2ccccc21 (stereo not drawn) the results were Cav3 T inh inactive, CYP2C9 inhib inactive, CYP2C19 inh inactive, CYP2C9 activ inactive and CYP2C19 act inactive.
`CC(C(=O)N1CCOCC1)N1C(=O)c2ccccc2C1=O` (stereo not drawn) gave CYP2C9 inhib inactive, CYP2C19 inh inactive, CYP2C9 activ inactive and CYP2C19 act inactive.
`COc1cccc(N2CCN(C3CC(=O)N(c4ccc(F)c(Cl)c4)C3=O)CC2)c1` (stereo not drawn) gave Cav3 T inh inactive, CYP2C9 inhib 55, CYP2C19 inh inactive, CYP2C9 activ inactive and CYP2C19 act inactive.
For O=C(NCCc1nc2ccccc2[nH]1)c1ccco1 the results were Cav3 T inh inactive, CYP2C9 inhib inactive, CYP2C19 inh 55, CYP2C9 activ inactive and CYP2C19 act inactive.
COc1ccccc1N1CCN(C(=O)c2c(C)cc(=O)oc2C)CC1 was read as Cav3 T inh inactive, CYP2C9 inhib inactive, CYP2C19 inh inactive, CYP2C9 activ inactive and CYP2C19 act inactive.
For COCCNC(=O)CN(C(=O)CCC(=O)Nc1cc(C)on1)c1ccccc1C the results were Cav3 T inh inactive, CYP2C9 inhib inactive, CYP2C19 inh inactive, CYP2C9 activ inactive and CYP2C19 act inactive.
CCCCCCC1/C(=N/O)CCC1C(=O)OC (stereo not drawn) was read as Cav3 T inh inactive, CYP2C9 inhib inactive, CYP2C19 inh 66, CYP2C9 activ inactive and CYP2C19 act inactive.
`NCCCC[C@@H]1NC(=O)c2cc([N+](=O)[O-])cc(I)c2SC[C@@H](C(=O)NCC(N)=O)NC(=O)CNC1=O` gave Cav3 T inh inactive.
For CCOC(=O)c1sc2nc(NC(=O)COc3ccccc3)sc2c1C the results were Cav3 T inh inactive, CYP2C9 inhib 86, CYP2C19 inh 51, CYP2C9 activ inactive and CYP2C19 act inactive.
`Cc1ccc(Nc2cc(=O)[nH]c(=O)[nH]2)c(C)c1` gave CYP2C9 inhib inactive, CYP2C19 inh inactive, CYP2C9 activ inactive and CYP2C19 act inactive.
Screening Cc1cc(=O)[nH]c(SCc2cc(=O)n3nc(C)sc3n2)n1 returned Cav3 T inh inactive, CYP2C9 inhib inactive, CYP2C19 inh inactive, CYP2C9 activ inactive and CYP2C19 act inactive.
COc1ccc(NC(=O)CSc2nnc(C3CC3)n2N)cc1 was read as Cav3 T inh inactive, CYP2C9 inhib inactive, CYP2C19 inh inactive, CYP2C9 activ inactive and CYP2C19 act inactive.
Screening CC(C)(C)C(=O)N1CCN(c2ccc([N+](=O)[O-])c(NCC3CCCO3)c2)CC1 (stereo not drawn) returned Cav3 T inh inactive, CYP2C9 inhib inactive, CYP2C19 inh inactive, CYP2C9 activ inactive and CYP2C19 act inactive.
Screening CCC(C)(C)NC(=O)C(c1cccn1C)N(Cc1ccc(OC)cc1)C(=O)Cn1nnc2ccccc21 (stereo not drawn) returned Cav3 T inh inactive.
For CS(=O)(=O)N1c2ccccc2[C@]2([C@@]34C[C@H]5C(=O)N[C@@H](Cc6ccccc6)C(=O)N5[C@@H]3N(S(C)(=O)=O)c3ccccc34)C[C@H]3C(=O)N[C@@H](Cc4ccccc4)C(=O)N3[C@H]12 the results were Cav3 T inh inactive.
